Source: PubChem BioAssay AID485281 (National Center for Advancing Translational Sciences (NCATS), 2010)
About 260 (0.074%) of roughly 350,000 compounds were called active. Inconclusive results (about 8%) are left out. Calls follow the shape of the dose curve; as a rule, active = well fitted inhibition curve with a large enough effect; inconclusive = small, poorly fitted or top-dose-only effect; inactive = no such curve, though single readings can be large or run the other way. The entries come from a sample that favours actives as a whole.

Biological target: Ferritin light chain (Equus caballus) (UniProt P02791)
Sequence (P02791 2-175 limits assumed): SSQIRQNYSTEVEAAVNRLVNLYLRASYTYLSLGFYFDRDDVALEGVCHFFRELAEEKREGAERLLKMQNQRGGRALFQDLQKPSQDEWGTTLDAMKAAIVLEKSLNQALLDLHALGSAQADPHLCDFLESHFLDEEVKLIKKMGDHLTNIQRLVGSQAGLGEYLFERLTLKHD
Assay: qHTS Assay for Identification of Novel General Anesthetics; also: nearly all actives have a fitted effect of over 20% in size
Conditions: apoferritin/1-aminoanthracene competitive binding, fluorescence; series mostly up to 77.5 µM; activity change, negative = displacement: at the top concentration
Outline: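 Probe: 1-aminoanthracene (50% saturated, PBS). Protein: horse-spleen apoferritin, 10 uM. Incubation: 10 min, room temperature. Detection: 380 nm excitation, 535 nm emission. Analysis: normalized response, four-parameter Hill.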
% is scaled to controls: 0 for no effect and ±100 for the full control effect; potency is read from the fitted curve at half-maximal effect.

Structure (SMILES)	activity change, negative = displacement	Potency
O=C(NCc1ccccc1)C(=O)NCC(c1ccco1)S(=O)(=O)c1ccc(Cl)cc1 (centres undefined)	0.676% (inactive)	
CCc1ccccc1OCCSc1nc(-c2cccs2)nc2cc(=O)[nH]n12	-9.64% (inactive)	
COc1ccc(N(CC(=O)NCCc2ccc(Cl)cc2)S(=O)(=O)c2c(C)nn(C)c2C)cc1	-5.18% (inactive)	
C=CC(=O)c1ccc2ccccc2c1		17.8 µM (active)
CN1C(=O)c2ccccc2Sc2ccc(NC(=O)Cc3ccc(Cl)cc3)cc21	-9.63% (inactive)	
O=C(CCC(=O)N1CC2CCCN2c2ccccc21)NCc1ccccc1Cl (centres undefined)	-0.193% (inactive)	
Cc1ccc(NC(=O)c2ccc3[nH]c(C)cc(=O)c3c2)c(C)c1	-7.2% (inactive)	
CCOc1cc(C2c3c(-c4ccc(Br)cc4)n[nH]c3C(=O)N2c2ccc(Cl)cc2)ccc1O (centres undefined)	-6.72% (inactive)	
Cc1ccc(Cl)cc1NC(=O)C(C)n1nnc2sc(-c3ccccc3)cc2c1=O (centres undefined)	6.14% (inactive)	
O=C(O)c1c(CNCc2cccc(F)c2)c2ccccc2n1Cc1ccccc1	-21.5% (inactive)	
COc1cc2c(cc1OC)C(COc1ccc(F)cc1)N(C(=O)c1ccccc1F)CC2 (centres undefined)	-10% (inactive)	
CC(C)c1ccc(NC(=O)c2ccc(Cn3nc(N4CCN(c5ccccc5)CC4)ccc3=O)o2)cc1	-20.7% (inactive)	
CCc1cccc(NC(=O)CSc2nccn2C)c1	-12.6% (inactive)	
Cc1cccc(OCC(=O)Nc2ccccc2F)c1	-10.1% (inactive)	
CCc1cnc2c(c1SCC(=O)c1ccccc1)c(=O)n(C)c(=O)n2C	-10.2% (inactive)	
CCOc1ccc(N(C)S(=O)(=O)c2cc(-c3cnc(C)o3)ccc2OC)cc1	-4.52% (inactive)	
O=S(=O)(c1ccccc1)c1nc(-c2ccc(Cl)cc2Cl)oc1N1CCCCC1	643% (inactive)	
CCCn1c2ccccc2c2cnn(CC(=O)N(CC)c3cc(C)ccc3C)c(=O)c21		inactive
O=c1cc2nc(-c3ccccc3)nc(SCCOc3ccc(Cl)cc3)n2[nH]1	-0.698% (inactive)	
CC(C)(C)OC(=O)NCCCCCC(=O)N/N=C/c1coc2ccccc2c1=O	5.44% (inactive)	
COc1ccc(CCN2C(=O)N(c3cccc(OC)c3)C(=O)C2CC(=O)Nc2ccccc2)cc1 (centres undefined)	85.6% (inactive)	
Cc1ccc2oc3c(c(=O)c2c1)C(c1ccc([N+](=O)[O-])cc1)N(CCCN1CCOCC1)C3=O (centres undefined)	2.9% (inactive)	

Structure (SMILES)	activity change, negative = displacement	Potency
CCOc1ccc(C(NC(=O)c2cc(OC)c(OC)c(OC)c2)c2cc(Cl)c3cccnc3c2O)cc1 (centres undefined)	-4.02% (inactive)	
Cn1cc(S(=O)(=O)N2CCCCCC2)cc1C(=O)N1CCN(c2ccc(F)cc2)CC1	-7.65% (inactive)	
Cc1ccc(CCNC(=O)c2ccc(CS(=O)(=O)Cc3cccc(C)c3)o2)cc1	-18.4% (inactive)	
CC(C)(C)OC(=O)N1CCC(c2c(C(=O)NCCc3ccsc3)cnn2-c2ccc(F)cc2F)CC1	-21.7% (inactive)	
COc1ccc(Br)cc1C1CC(=O)Nc2c1c(C)nn2-c1nc(C)cc(C)n1 (centres undefined)	3.29% (inactive)	
Nc1ccc(C(=O)OCC(=O)NC2CCCc3ccccc32)cc1[N+](=O)[O-] (centres undefined)		20 µM (active)
CC(=O)c1cccc(NC(=O)c2nc(-c3ccccc3)n(-c3cccc(C)c3)n2)c1	-12% (inactive)	
CC(C)c1ccc(S(=O)(=O)Nc2ccc(O)c(Sc3nc4ccccc4s3)c2)cc1	-11.6% (inactive)	
O=c1c(/C=N/O)coc2ccc(Cl)cc12	-1.41% (inactive)	
Cc1nccn1CCCNC(=O)CC1C(=O)NCCN1Cc1ccc(Cl)c(F)c1 (centres undefined)	-5.87% (inactive)	
CCCn1c2ccccc2c2cnn(CC(=O)NCC3CCN(Cc4ccc(C)cc4)CC3)c(=O)c21	2.12% (inactive)	
COc1ccccc1CNC(=O)CCn1c(=O)c2ccccc2n(CC(=O)Nc2cccc(Cl)c2)c1=O	-10.4% (inactive)	
O=C(NCC(c1ccc2c(c1)OCO2)N1CCN(c2ccccc2)CC1)C(=O)Nc1ccccc1F (centres undefined)	-2.09% (inactive)	
CCC(=O)N1CCc2cc(S(=O)(=O)NC(Cc3ccccc3)C(=O)NCc3ccccc3)ccc21 (centres undefined)	-3.69% (inactive)	
Cc1ccc(S(=O)(=O)NCCc2nnc3ccc(SCc4cccnc4)nn23)cc1	-11.4% (inactive)	
COC(=O)c1ccc(NC(=O)CCc2c(C)nn(-c3ccc(N4CCCC4)nn3)c2C)cc1	-7.89% (inactive)	
Cc1ccc(C(=O)Nc2ccc(OCc3cc(=O)n4c5c(sc4n3)CCCC5)cc2)cc1	-0.406% (inactive)	
COc1ccc(N2CCN(C(=O)C3CCCN(C(=O)c4cc5sccc5n4C)C3)CC2)cc1 (centres undefined)	37% (inactive)	
CCOc1ccc(OCC)c(NC(=O)CN(c2ccc(C)cc2)S(=O)(=O)c2c(C)n[nH]c2C)c1	-11.5% (inactive)	
CC(C)S(=O)(=O)c1oc(-c2ccc(F)cc2)nc1S(=O)(=O)c1ccc(F)cc1	-17% (inactive)	
CC1Cc2ccccc2N1C(=O)CSc1nnc(C2CC2)n1C (centres undefined)	-5.61% (inactive)	
Cc1cccc(N2CCN(C3=C(c4ccccc4)C(=O)c4ccccc43)CC2)c1C	6.14% (inactive)	

Structure (SMILES)	activity change, negative = displacement	Potency
CCCOc1ccc(C(=O)Nc2ccc3oc(-c4cccc(Cl)c4Cl)nc3c2)cc1	3.64% (inactive)	
O=C(Cn1nc(C(F)(F)F)c2c1CCCC2)Nc1ccc(Cl)cc1	-13.6% (inactive)	
O=C(CC1C(=O)NCCN1Cc1ccc(-c2ccccc2)cc1)NCC1CCOCC1 (centres undefined)	-9.06% (inactive)	
COc1ccc(-c2noc(CSc3nc4ccc(C)cc4[nH]3)n2)cc1	-17.7% (inactive)	
CCOc1ccc(-c2cc(C)n3nc(C(=O)Nc4ccc(C)c(C)c4)cc3n2)cc1	-1.85% (inactive)	
COc1ccc(N2CCN(c3nc(-c4ccccc4F)nc4ccccc34)CC2)cc1	2.92% (inactive)	
CCC1CN(S(=O)(=O)c2cc(-c3cc(C)no3)ccc2C)c2cc(C)ccc2O1 (centres undefined)	53.1% (inactive)	
CCCSc1nsc(N)n1	-16.3% (inactive)	
CCCCCCSc1nsc(N)n1		8.91 µM (active)
O=C(c1cnn(-c2ccc(F)cc2)c1-n1cccc1)N1CCN(c2ccc(F)cc2)CC1	5.79% (inactive)	
O=C(Nc1ccccc1F)C(c1ccccc1)N1Cc2ccccc2C1=O (centres undefined)	-7.39% (inactive)	
O=C(Cn1cc(SCc2cccc(Cl)c2)c2ccccc21)N1CCCCC1	38.8% (inactive)	
O=C(Nc1ccc(Br)cc1)c1ccc(Br)c(S(=O)(=O)NCc2ccccc2)c1	-4.58% (inactive)	
O=C(NCCCN1CCN(c2cccc(Cl)c2)CC1)c1nnc(Cc2ccc(F)cc2Cl)o1	-1.63% (inactive)	
CCOc1ccc(N(CC)S(=O)(=O)N2CCCC(C(=O)NCc3ccc(SC)cc3)C2)cc1 (centres undefined)	91.3% (inactive)	
Cc1c(Br)cc(C(=O)N2CCCCCC2)c(C)c1C		10 µM (active)
CCc1ccc(NC(=O)C2CCCN2S(=O)(=O)c2ccc3nc(-c4ccccc4)[nH]c3c2)cc1 (centres undefined)	45.5% (inactive)	
CCN1CCN(c2ncc3c(n2)CC(c2ccccc2O)CC3=O)CC1 (centres undefined)	-14.1% (inactive)	
CCOc1cc(C(=O)Nc2nnc3n2CCS3)cc(OCC)c1OCC	3.04% (inactive)	
Nc1nc(SC23CC4CC(CC(C4)C2)C3)ns1	-7.75% (inactive)	
